# Screening data: PubChem BioAssay, several laboratories
# Sampled rows, rich in hits. Any-hit rate of the full collection: about 0.81%.
# Bcl-B Bim block: human Bim-Bcl-B interaction inhibition; Q9HD36; bead-based flow cytometry, Bim peptide-Bcl-B binding; inhibition, % at 10 µM; 190,000 tested, 0.073% active;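 note: 0% = tracer peptide without compound and 100% = reference inhibitor peptide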
# Target sequence (Q9HD36 whole entry, looked up): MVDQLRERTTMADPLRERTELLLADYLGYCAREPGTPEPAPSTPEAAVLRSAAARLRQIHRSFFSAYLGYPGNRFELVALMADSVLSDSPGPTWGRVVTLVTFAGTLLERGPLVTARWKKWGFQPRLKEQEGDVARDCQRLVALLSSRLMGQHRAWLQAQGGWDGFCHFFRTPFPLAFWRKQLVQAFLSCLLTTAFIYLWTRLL
# Bfl-1 Bim block: inhibitors of Bim-Bfl-1 interaction, human; 190,000 tested, 0.12% active; inhibition, % at 10 µM; AID 1008; Q16548; Bead-based flow cytometry, Bim-Bfl-1 binding inhibition;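 note: 0% = wells without compound plus tracer and 100% = blocker peptide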
# Bcl-W Bim block: inhibitors of Bim-Bcl-W interaction, human; inhibition, % at 10 µM; Q92843; 190,000 tested, 0.02% active; bead-based flow cytometry, Bim peptide-Bcl-W binding;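 note: 0% = bound tracer without compound and 100% = peptide blocker; higher means less fluorescent Bim peptide bound to Bcl-W beads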
# Bcl-2 Bim block: inhibitors of Bim-Bcl-2 interaction, human; P10415; 190,000 tested, 0.06% active; AID 950; inhibition, % at 10 µM; Bead-based flow cytometry, Bim peptide-Bcl-2 binding; in the data active = inhibition above about 40%;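 note: 0% = no compound wells with probe peptide and 100% = reference peptide inhibitor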
# Bcl-XL Bim block: inhibitors of Bim-Bcl-XL interaction, human. Q07817. Bim peptide-Bcl-XL binding, bead flow cytometry, fluorescence. inhibition, % at 10 µM. 190,000 tested, 0.04% active
# Target sequence (Q07817 whole entry, looked up): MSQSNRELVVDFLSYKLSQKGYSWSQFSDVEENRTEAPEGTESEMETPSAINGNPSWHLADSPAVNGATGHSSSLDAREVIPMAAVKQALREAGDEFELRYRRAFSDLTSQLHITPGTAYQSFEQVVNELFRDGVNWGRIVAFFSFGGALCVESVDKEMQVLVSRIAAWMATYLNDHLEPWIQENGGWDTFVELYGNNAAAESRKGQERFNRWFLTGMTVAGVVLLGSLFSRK
# BCLXL inh: Bcl-xL (human) inhibition; Q07817; GST-Bcl-xL / FITC-Bim BH3 peptide fluorescence polarization; 320,000 tested, 0.7% active; inhibition, % at 10.9 µM;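 active = inhibition above the mean of all tested compounds plus 3 SD, cutoff set per campaign, cut at about 30% in these data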;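 note: 0% = DMSO wells and 100% = unlabeled Bim-BH3 peptide competitor; inhibitors lower millipolarization by displacing the labeled peptide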
# Bim-Bcl-XL DR: confirmation of regulators of human Bim-Bcl-XL interaction | shares compounds with Bfl-1 Bim block | bead-based flow cytometry, Bim-Bcl-XL binding | inhibition of binding at 100 µM | 40 tested, under 10 active; call rule not given here
# * = called active by the depositor; x = no result given. Cut-off read from the data, not from the text of the source, unless noted: active = inhibition above about 40%.
SMILES,Bcl-B Bim block,Bfl-1 Bim block,Bcl-W Bim block,Bcl-2 Bim block,Bcl-XL Bim block,BCLXL inh,others
O=C(CS(=O)(=O)c1ccccc1)NCc1ccc(Cl)cc1,x,x,x,x,x,-1,
Nc1ccccc1NC(=O)NC(=O)c1ccccc1,x,x,x,x,x,1,
CC(CC(=O)N1CCN(c2ccccc2)CC1)S(=O)(=O)c1ccc2c(c1)NC(=O)CO2 (configuration not stated),x,x,x,x,x,3,
CCOC(=O)c1c(N)sc(=S)c2c1CCC2,-10,8,1,5,-3,37*,
COc1ccccc1-n1c(-c2ccccc2)c[nH]c1=S,-20,22,3,3,-2,x,Bim-Bcl-XL DR=2.1
COC(=O)c1ccc(/C=N/NC(=O)CC(=O)NCc2cccnc2)cc1,51*,32,5,54*,3,9,
CCOC(=O)Nc1ccc(NCc2ccc(F)cc2)nc1N,x,x,x,x,x,141*,
CCCCC(=O)NCc1ccc2c(c1)cc(C)n2C,-3,-2,0,-2,0,12,
Cn1c(=O)[nH]c(=O)c2c1nc(NCc1ccco1)n2Cc1ccccc1Cl,-4,-6,-1,-1,-2,2,
O=c1c(-c2ccccc2)coc2c(CN3CCCC3)c(O)ccc12,-7,-2,-3,-3,0,1,
CC(=O)OCCCNc1cc(Sc2nc3ccccc3s2)c2nonc2c1[N+](=O)[O-],-4,48*,11,2,3,16,Bim-Bcl-XL DR=4.7
CCCN(CC(=O)Nc1ccc(F)c(F)c1F)C(=O)c1cc([N+](=O)[O-])ccc1N1CCOCC1,x,x,x,x,x,1,
CC(=O)c1c(OC(=O)c2ccccc2)ccnc1C(F)(F)F,x,x,x,x,x,-4,
COc1cc(CNc2ccc3[nH]c(=O)[nH]c3c2)cc(Br)c1OCC(=O)NC(C)(C)C,-8,9,21,-3,2,1,Bim-Bcl-XL DR=2.9
Cc1[nH]c2nc3ccccc3n2c(=O)c1CCC(C)C,x,x,x,x,x,0,
O=c1oc2ccccc2c2oc3cc(O)c(O)cc3c12,x,x,x,x,x,29,
CCN1CCN(C(CNS(=O)(=O)c2ccc(F)cc2)c2cccnc2)CC1 (configuration not stated),x,x,x,x,x,4,
CC1(C)CC(=O)C2=C(C1)N(c1cccc(O)c1)C1=C(C2)C(=O)CC(C)(C)C1,0,-4,-2,0,-1,81*,
O=C(c1nc2ccc(Cl)cn2c1CN1CCC(CO)CC1)N1CCc2ccccc2C1,x,x,x,x,x,5,
CC1Cc2ccccc2N1C(=O)c1ccc(N2CCCC2)c([N+](=O)[O-])c1 (configuration not stated),72*,14,13,56*,8,-1,
O=C1C(=Cc2ccco2)C(=O)c2ccccc21,-3,7,2,7,-1,14,
O=c1[nH]cc(S(=O)(=O)Nc2ccc3c(c2)OCO3)c(=O)[nH]1,x,x,x,x,x,5,
O=C1c2ccccc2C(=O)N1CN(C(=O)COc1ccc(Cl)cc1Cl)c1cccc(F)c1,16,-5,2,0,-2,0,Bim-Bcl-XL DR=-1.4
Cc1cc2nc(/C=C/c3nc4cc(C)c(C)cc4[nH]3)[nH]c2cc1C,x,x,x,x,x,-1,
CNC(CC(=O)c1ccc([N+](=O)[O-])cc1)C(Cl)(Cl)Cl (configuration not stated),4,55*,3,11,2,5,Bim-Bcl-XL DR=2.4
SMILES,Bcl-B Bim block,Bfl-1 Bim block,Bcl-W Bim block,Bcl-2 Bim block,Bcl-XL Bim block,BCLXL inh,others
CC12CN3CCN(CC(C3)/C1=N\NC(=O)Nc1cccc(Cl)c1)C2,-5,-6,-3,-1,-4,1,
CC1OC2(C)OC(=N)C1(C#N)C(C#N)(C#N)C2c1ccccc1 (configuration not stated),2,1,1,0,2,55*,
CCOC(=O)CSc1nc(N2CCOCC2)c2c(c1C#N)CC(C)(C)N(C)C2,-3,-17,0,-9,-2,59*,
O=C1NC(=O)c2cc(Br)cc3cccc1c23,-2,-3,-1,-1,-2,7,
CCOC(=O)C1=C(C)OC(N)=C(C#N)C1c1cc2ccccc2nc1N1CCCCC1 (configuration not stated),-3,2,0,0,-1,31*,
CSc1ccc(C2NC(=O)c3c(sc4c3CCN(C)C4)N2)cc1 (configuration not stated),0,-4,-5,-2,-2,-11,
O=C(Nc1nnc(COc2ccc(Cl)cc2)s1)c1ccco1,-43,23,-9,-2,-15,7,Bim-Bcl-XL DR=-5
O=[N+]([O-])c1c(NCCCO)cc(SCc2ccco2)c2nonc12,-7,23,0,2,-4,31*,
Cc1ccc(-c2cc(C(=O)Nc3nccs3)c3ccccc3n2)o1,-3,37,4,11,0,18,Bim-Bcl-XL DR=-0.51
CCC(CC)C1C(C#N)=C(N)Oc2cc(C)oc(=O)c21 (configuration not stated),27,-10,0,-8,-2,-2,
O=C(/C=C/c1ccco1)NC(=S)Nc1ccc(C(=O)O)cc1,x,x,x,x,x,34*,
COc1cc(N=C2SSNC2Cl)c(OC)cc1Cl (configuration not stated),x,x,x,x,x,x,Bim-Bcl-XL DR=10
NC(=O)/C(=C/c1ccco1)NC(=O)c1ccc(Br)o1,x,x,x,x,x,39*,
O=C(OCN1C(=O)c2ccccc2C1=O)c1ccc(Cl)nc1,x,x,x,x,x,0,
NS(=O)(=O)c1ccc(CCNC(=O)CCC(=O)c2cccs2)cc1,x,x,x,x,x,0,
O=C(CN1C(=O)/C(=C/c2ccco2)SC1=S)Nc1ccc(C(=O)O)c(O)c1,x,x,x,x,x,28,
CCOc1ccccc1CNc1ccc(O)cc1,-15,44*,23,11,4,x,Bim-Bcl-XL DR=0.043
CC1(OC(=O)C2CCCC2)C(=O)C=C2C=C(c3ccsc3)N(CCCCO)C=C2C1=O (configuration not stated),x,x,x,x,x,17,
C#CCOc1ccc(C2C(C#N)=C(N)Oc3cc(O)ccc32)cc1 (configuration not stated),x,x,x,x,x,-4,
O=C(O)c1cc([N+](=O)[O-])ccc1NCc1ccccn1,x,x,x,x,x,31*,
Cc1cc2nn(-c3cccc4ccccc34)nc2cc1N,-1,48*,13,15,4,7,Bim-Bcl-XL DR=1.9
Cc1nc([N+](=O)[O-])cn1CC(=O)c1ccc(OC(F)(F)F)cc1,x,x,x,x,x,1,
